PubChem BioAssay (EPA / NIEHS)
Where “and” joins values, the source holds several entries; their conditions need not be identical. Identical values can stand only once. Inconclusive results are not listed. Calls of active or inactive are those of the source. Rule for the calls, unless noted: active = hit-call score of the fitted dose curve at least 0.9, where 1 is the maximum; inconclusive = response in the unintended direction; inactive = score below 0.9.

Experiments:
[1] = molecular target: Cytochrome P450 2C18 (Homo sapiens) (UniProt P33260); test: NVS_ADME_hCYP2C18: NovaScreen (NVS) CYP450-related Enzyme Activity (ADME) Assay for human CYP2C18 (AID 2283103; active = hit-call score of the fitted dose curve at least 0.9, where 1 is the maximum; inactive = score below 0.9)
Cytochrome P450 2C18 (Homo sapiens), sequence (P33260 whole entry, looked up): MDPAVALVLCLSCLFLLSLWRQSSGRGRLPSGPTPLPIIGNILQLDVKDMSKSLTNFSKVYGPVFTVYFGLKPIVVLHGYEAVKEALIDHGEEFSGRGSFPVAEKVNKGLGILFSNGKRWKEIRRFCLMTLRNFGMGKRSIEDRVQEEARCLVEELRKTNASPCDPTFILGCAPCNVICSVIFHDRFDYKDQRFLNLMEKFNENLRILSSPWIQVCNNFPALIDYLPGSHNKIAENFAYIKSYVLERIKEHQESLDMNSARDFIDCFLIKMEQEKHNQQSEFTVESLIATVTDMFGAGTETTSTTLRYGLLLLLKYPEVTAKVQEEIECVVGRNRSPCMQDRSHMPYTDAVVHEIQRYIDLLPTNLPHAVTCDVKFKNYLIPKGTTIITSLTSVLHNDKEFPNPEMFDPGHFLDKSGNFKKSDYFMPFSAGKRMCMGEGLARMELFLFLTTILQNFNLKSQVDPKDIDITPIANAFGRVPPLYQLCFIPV
Outline: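 Cell-free recombinant human CYP2C18 with fluorogenic substrate; fluorescence intensity read 0.5 h after dosing. Single-point screen at 10 uM in duplicate, then concentration-response up to 20 uM; loss of signal fitted against acetonitrile baseline.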

[2] = molecular target: human CYP2C8, CYP2C8 (gene 1558) (UniProt P10632); test: NVS_ADME_hCYP2C8: NovaScreen (NVS) CYP450-related Enzyme Activity (ADME) Assay for human CYP2C8 (AID 2283104; active = hit-call score of the fitted dose curve at least 0.9, where 1 is the maximum; inactive = score below 0.9)
human CYP2C8, CYP2C8 (gene 1558), sequence (P10632 whole entry, looked up): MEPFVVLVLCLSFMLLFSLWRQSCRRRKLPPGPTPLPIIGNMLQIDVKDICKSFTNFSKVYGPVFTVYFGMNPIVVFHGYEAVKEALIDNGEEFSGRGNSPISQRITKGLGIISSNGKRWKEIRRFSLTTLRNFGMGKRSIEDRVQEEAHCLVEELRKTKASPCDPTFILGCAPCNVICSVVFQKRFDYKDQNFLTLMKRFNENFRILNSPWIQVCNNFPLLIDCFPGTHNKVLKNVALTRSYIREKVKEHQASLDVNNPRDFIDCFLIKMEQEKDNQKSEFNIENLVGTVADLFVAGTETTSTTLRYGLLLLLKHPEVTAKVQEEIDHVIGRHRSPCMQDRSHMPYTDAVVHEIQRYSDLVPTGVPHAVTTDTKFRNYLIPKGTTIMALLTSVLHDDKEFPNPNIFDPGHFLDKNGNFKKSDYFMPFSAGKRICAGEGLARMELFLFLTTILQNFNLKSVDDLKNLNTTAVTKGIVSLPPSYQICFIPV
Outline: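 Recombinant human CYP2C8 with fluorogenic substrate, 0.5 h, fluorescence intensity; signal loss fitted versus acetonitrile. Screened in duplicate at 10 uM, then actives run in concentration-response up to 20 uM.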

[3] = molecular target: human CYP2J2, CYP2J2 (gene 1573) (UniProt P51589); test: NVS_ADME_hCYP2J2: NovaScreen (NVS) CYP450-related Enzyme Activity (ADME) Assay for human CYP2J2 (AID 2283106)
human CYP2J2, CYP2J2 (gene 1573), sequence (P51589 whole entry, looked up): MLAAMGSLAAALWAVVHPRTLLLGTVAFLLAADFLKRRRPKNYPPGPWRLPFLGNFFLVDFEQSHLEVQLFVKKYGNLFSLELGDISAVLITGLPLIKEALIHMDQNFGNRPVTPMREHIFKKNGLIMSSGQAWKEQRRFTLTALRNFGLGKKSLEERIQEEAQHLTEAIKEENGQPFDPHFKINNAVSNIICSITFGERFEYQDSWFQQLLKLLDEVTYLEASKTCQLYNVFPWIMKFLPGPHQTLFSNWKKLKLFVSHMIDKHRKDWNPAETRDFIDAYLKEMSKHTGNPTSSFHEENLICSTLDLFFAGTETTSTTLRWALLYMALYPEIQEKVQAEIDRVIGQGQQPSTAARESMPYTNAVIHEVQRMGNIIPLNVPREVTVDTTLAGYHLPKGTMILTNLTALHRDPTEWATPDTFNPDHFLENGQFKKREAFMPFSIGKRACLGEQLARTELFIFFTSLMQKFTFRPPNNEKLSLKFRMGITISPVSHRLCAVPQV
Outline: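 Cell-free assay of recombinant CYP2J2 with a fluorogenic substrate, read 1 h after dosing; loss of signal versus acetonitrile. Primary screen at 10 uM in duplicate, then concentration-response up to 20 uM for chemicals passing threshold (e.g., 30% inhibition).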

[4] = molecular target: rat CYP2A2, Cyp2a2 (gene 24895) (UniProt P15149); test: NVS_ADME_rCYP2A2: NovaScreen (NVS) CYP450-related Enzyme Activity (ADME) Assay for rat CYP2A2 (AID 2283116)
rat CYP2A2, Cyp2a2 (gene 24895), sequence (P15149 whole entry, looked up): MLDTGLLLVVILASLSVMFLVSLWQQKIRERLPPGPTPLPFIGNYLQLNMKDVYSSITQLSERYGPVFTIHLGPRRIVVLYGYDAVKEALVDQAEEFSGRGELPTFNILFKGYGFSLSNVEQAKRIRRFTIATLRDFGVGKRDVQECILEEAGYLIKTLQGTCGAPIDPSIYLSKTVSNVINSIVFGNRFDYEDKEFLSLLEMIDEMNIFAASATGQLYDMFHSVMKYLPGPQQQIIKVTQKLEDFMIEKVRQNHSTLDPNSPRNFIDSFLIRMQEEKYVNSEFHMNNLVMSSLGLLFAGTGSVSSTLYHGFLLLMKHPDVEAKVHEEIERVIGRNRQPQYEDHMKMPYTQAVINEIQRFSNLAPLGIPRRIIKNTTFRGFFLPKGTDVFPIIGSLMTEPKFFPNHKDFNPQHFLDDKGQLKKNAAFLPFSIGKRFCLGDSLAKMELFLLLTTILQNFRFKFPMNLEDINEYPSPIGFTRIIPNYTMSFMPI
Outline: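 Cell-free recombinant rat CYP2A2 activity with fluorogenic substrate, fluorescence read 0.2 h after dosing. Chemicals screened at 10 uM in duplicate, hits then run in concentration-response up to 20 uM; signal loss versus acetonitrile baseline.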

[5] = molecular target: rat CYP2C11, Cyp2c11 (gene 29277) (UniProt P08683); test: NVS_ADME_rCYP2C11: NovaScreen (NVS) CYP450-related Enzyme Activity (ADME) Assay for rat CYP2C11 (AID 2283118)
rat CYP2C11, Cyp2c11 (gene 29277), sequence (P08683 whole entry, looked up): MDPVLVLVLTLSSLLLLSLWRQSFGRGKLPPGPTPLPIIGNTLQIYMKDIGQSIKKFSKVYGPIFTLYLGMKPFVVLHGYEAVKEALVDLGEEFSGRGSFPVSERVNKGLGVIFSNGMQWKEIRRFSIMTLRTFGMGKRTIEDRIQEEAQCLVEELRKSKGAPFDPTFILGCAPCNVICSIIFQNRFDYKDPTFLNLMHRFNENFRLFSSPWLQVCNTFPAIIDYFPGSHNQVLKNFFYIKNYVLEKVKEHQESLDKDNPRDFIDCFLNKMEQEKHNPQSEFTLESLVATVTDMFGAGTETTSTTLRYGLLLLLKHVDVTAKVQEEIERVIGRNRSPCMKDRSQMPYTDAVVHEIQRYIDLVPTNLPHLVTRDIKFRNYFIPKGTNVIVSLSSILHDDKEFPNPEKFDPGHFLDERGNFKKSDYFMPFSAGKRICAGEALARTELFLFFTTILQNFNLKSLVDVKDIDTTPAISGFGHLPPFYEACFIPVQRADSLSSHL
Outline: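 Cell-free recombinant rat enzyme with fluorescent substrate; readout 0.33 h after dosing, loss of signal versus acetonitrile control. Initial duplicate single-point at 10 uM; actives rerun in concentration series.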

rat CYP3A1, gene 25642 = test: NVS_ADME_rCYP3A1: NovaScreen (NVS) CYP450-related Enzyme Activity (ADME) Assay for rat CYP3A1 (AID 2283126)
Outline: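 Cell-free recombinant CYP assay with fluorescent substrate, read 0.5 h after dosing. Screened at 10 uM in duplicate, hits at up to 20 uM in concentration-response; loss of signal versus acetonitrile baseline.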

[6] = molecular target: human CYP2D6, CYP2D6 (gene 1565) (UniProt P10635); test: NVS_ADME_hCYP2D6: NovaScreen (NVS) CYP450-related Enzyme Activity (ADME) Assay for human CYP2D6 (AID 2283107)
human CYP2D6, CYP2D6 (gene 1565), sequence (P10635 whole entry, looked up): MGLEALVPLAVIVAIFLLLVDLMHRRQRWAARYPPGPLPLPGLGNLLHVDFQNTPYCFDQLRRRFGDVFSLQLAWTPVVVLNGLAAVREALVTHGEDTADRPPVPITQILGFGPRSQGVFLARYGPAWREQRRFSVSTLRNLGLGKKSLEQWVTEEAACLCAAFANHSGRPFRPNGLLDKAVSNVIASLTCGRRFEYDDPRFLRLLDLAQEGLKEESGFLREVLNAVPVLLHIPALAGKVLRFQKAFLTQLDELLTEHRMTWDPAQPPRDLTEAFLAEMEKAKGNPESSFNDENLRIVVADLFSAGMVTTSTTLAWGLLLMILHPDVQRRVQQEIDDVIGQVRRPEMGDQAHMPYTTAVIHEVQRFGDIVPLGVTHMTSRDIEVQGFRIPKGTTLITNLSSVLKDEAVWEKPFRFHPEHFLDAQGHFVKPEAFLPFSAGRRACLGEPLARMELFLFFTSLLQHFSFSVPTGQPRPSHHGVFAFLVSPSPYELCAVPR
Outline: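 Cell-free assay using recombinant enzyme expressed in insect cells, with fluorescence-intensity readout of enzyme activity 1 hour after chemical dosing. Loss of signal versus acetonitrile negative control indicates inhibition. Primary screen ran in duplicate at 10 uM; actives were retested in concentration series.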

[7] = molecular target: Cytochrome P450 2C19 (Homo sapiens) (UniProt P33261); test: NVS_ADME_hCYP2C19: NovaScreen (NVS) CYP450-related Enzyme Activity (ADME) Assay for human CYP2C19 (AID 2283113);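 for AC50: potency for inhibition seen as loss of fluorescent signal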
Outline: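 Cell-free assay of recombinant human CYP2C19 expressed in insect cells, with a fluorogenic substrate; fluorescence intensity read 1 hour after dosing. Loss of signal relative to acetonitrile negative control indicates inhibition. Primary screen at 10 uM in duplicate, then concentration series.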

[8] = molecular target: rat CYP2C12, Cyp2c12 (gene 25011) (UniProt P11510); test: NVS_ADME_rCYP2C12: NovaScreen (NVS) CYP450-related Enzyme Activity (ADME) Assay for rat CYP2C12 (AID 2283119)
rat CYP2C12, Cyp2c12 (gene 25011), sequence (P11510 whole entry, looked up): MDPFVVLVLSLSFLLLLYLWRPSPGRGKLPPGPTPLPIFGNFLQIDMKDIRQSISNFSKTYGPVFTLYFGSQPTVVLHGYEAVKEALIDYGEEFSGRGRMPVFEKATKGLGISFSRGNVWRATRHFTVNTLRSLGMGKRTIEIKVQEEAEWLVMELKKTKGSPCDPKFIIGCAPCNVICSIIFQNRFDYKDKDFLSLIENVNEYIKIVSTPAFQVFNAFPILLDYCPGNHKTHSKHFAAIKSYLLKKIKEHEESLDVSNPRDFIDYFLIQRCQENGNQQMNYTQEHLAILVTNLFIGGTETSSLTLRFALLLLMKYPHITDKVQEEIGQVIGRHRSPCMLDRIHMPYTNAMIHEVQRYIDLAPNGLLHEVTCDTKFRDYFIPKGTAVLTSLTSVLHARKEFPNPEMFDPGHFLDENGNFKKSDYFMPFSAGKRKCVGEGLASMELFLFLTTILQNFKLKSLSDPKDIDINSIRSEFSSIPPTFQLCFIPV
Outline: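 Cell-free recombinant rat CYP2C12 activity read by fluorescence 0.5 h after dosing; loss of signal versus acetonitrile control. Primary screen in duplicate at 10 uM; actives then run in concentration-response format.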

[9] = molecular target: rat CYP2D1, Cyp2d1 (gene 266684) (UniProt P10633); test: NVS_ADME_rCYP2D1: NovaScreen (NVS) CYP450-related Enzyme Activity (ADME) Assay for rat CYP2D1 (AID 2283122)
rat CYP2D1, Cyp2d1 (gene 266684), sequence (P10633 whole entry, looked up): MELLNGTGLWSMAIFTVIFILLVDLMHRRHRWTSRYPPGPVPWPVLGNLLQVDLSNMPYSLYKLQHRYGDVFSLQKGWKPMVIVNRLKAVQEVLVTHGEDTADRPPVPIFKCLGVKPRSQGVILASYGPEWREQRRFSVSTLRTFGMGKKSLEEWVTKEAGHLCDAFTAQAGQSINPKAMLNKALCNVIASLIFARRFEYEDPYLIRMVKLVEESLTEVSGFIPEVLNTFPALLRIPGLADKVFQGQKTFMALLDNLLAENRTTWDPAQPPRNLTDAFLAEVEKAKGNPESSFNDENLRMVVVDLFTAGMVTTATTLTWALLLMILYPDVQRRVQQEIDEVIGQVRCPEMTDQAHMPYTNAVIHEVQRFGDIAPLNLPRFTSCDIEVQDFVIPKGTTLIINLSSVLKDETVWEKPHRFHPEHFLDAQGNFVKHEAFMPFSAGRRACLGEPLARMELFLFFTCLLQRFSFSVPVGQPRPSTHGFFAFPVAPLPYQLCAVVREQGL
Outline: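 Cell-free fluorescence enzyme-activity assay on extracted rat CYP2D1 protein, read 0.75 h after dosing. Primary screen in duplicate at 10 uM; qualifying chemicals then run in concentration-response to 20 uM max, loss-of-signal versus acetonitrile baseline.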

[10] = molecular target: Cytochrome P450 3A4 (Homo sapiens) (UniProt P08684); test: NVS_ADME_hCYP3A4: NovaScreen (NVS) CYP450-related Enzyme Activity (ADME) Assay for human CYP3A4 (AID 2283110)
Cytochrome P450 3A4 (Homo sapiens), sequence (P08684 whole entry, looked up): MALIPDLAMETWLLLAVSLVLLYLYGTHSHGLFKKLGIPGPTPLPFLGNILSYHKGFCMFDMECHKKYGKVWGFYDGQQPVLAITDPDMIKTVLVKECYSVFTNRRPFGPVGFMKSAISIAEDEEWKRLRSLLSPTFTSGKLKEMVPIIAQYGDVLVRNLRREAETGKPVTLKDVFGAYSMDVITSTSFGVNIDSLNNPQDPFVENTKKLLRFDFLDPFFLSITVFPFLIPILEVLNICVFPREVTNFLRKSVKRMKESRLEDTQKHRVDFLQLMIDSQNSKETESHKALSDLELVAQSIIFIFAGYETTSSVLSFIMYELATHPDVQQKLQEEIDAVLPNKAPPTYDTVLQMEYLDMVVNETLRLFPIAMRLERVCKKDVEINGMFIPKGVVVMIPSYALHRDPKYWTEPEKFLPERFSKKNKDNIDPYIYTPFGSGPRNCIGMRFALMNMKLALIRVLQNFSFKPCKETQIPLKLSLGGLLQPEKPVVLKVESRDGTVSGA
Outline: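 Compounds were first screened in duplicate at 10 uM against recombinant CYP3A4 produced in insect cells, then actives were run in concentration series. Enzyme activity was measured by fluorescence after 0.33 hour, with acetonitrile as baseline.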

rat CYP2B1, gene 24300 = test: NVS_ADME_rCYP2B1: NovaScreen (NVS) CYP450-related Enzyme Activity (ADME) Assay for rat CYP2B1 (AID 2283117)
Outline: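 Recombinant rat CYP2B1 with fluorogenic substrate, read at 0.75 h. Primary screen in duplicate at 10 uM; compounds meeting threshold (e.g., 30% inhibition) re-run in concentration-response up to 20 uM. Fitted against acetonitrile control.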

[11] = molecular target: rat CYP2C13, Cyp2c13 (gene 171521) (UniProt P20814); test: NVS_ADME_rCYP2C13: NovaScreen (NVS) CYP450-related Enzyme Activity (ADME) Assay for rat CYP2C13 (AID 2283121)
rat CYP2C13, Cyp2c13 (gene 171521), sequence (P20814 whole entry, looked up): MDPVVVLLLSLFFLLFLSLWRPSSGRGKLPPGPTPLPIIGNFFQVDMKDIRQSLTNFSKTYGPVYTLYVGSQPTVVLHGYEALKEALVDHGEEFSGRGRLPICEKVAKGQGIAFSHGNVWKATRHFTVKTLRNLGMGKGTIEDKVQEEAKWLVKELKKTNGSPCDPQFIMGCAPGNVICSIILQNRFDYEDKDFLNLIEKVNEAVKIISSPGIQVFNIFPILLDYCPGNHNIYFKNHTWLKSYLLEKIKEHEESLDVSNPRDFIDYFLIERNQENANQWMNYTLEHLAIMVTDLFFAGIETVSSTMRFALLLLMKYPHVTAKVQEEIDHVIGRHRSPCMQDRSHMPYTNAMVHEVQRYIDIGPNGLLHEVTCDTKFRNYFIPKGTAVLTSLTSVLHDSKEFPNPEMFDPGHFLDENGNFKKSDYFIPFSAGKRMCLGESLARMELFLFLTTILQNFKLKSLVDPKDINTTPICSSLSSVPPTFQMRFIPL
Outline: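 Recombinant rat CYP2C13 with fluorogenic substrate, 0.75 h cell-free incubation; primary screen in duplicate at 10 uM, actives followed in concentration series. Fluorescence loss relative to acetonitrile control indicates inhibition.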

rat CYP2C6, gene 293989 = test: NVS_ADME_rCYP2C6: NovaScreen (NVS) CYP450-related Enzyme Activity (ADME) Assay for rat CYP2C6 (AID 2283120)
Outline: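 Cell-free recombinant rat CYP2C6 with fluorogenic substrate, read by fluorescence 1 h after dosing; acetonitrile as negative control. Primary screen at 10 uM in duplicate, actives then in concentration-response up to 20 uM.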

[12] = molecular target: human Acetylcholinesterase (AChE), ACHE (gene 43) (UniProt P22303); test: NVS_ENZ_hAChE: NovaScreen (NVS) Enzymatic Assay for human Acetylcholinesterase (AChE) (AID 2283129)
Outline: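 Cell-free colorimetric enzyme-activity assay; compounds read 0.33 hour after dosing, loss of signal vs DMSO baseline. Primary screen in duplicate at 25 uM single concentration, with active compounds retested in concentration series.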

[13] = molecular target: rat CYP1A2, Cyp1a2 (gene 24297) (UniProt P04799); test: NVS_ADME_rCYP1A2: NovaScreen (NVS) CYP450-related Enzyme Activity (ADME) Assay for rat CYP1A2 (AID 2283115)
Outline: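 Cell-free recombinant rat enzyme with fluorogenic substrate, read by fluorescence intensity 1 hour after dosing. Loss of signal versus acetonitrile negative control; primary screen at 10 uM in duplicate, actives followed in concentration series.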

Caspase-1 (Homo sapiens) = Caspase-1 (Homo sapiens) (UniProt P29466); test: NVS_ENZ_hCASP1: NovaScreen (NVS) Enzymatic Assay for human Caspase 1 (CASP1) (AID 2283132)
Outline: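 Cell-free enzymatic assay with E. coli-expressed recombinant protein; fluorescence intensity read 1 hour after dosing. Single-concentration duplicate screen at 25 uM, then concentration-response up to 50 uM; activity fitted relative to DMSO, loss of signal meaning inhibition.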

[14] = molecular target: human AMP-activated Protein Kinase, alpha 1 (AMPKa1), PRKAA1 (gene 5562) (UniProt Q13131); test: NVS_ENZ_hAMPKa1: NovaScreen (NVS) Enzymatic Assay for human AMP-activated Protein Kinase, alpha 1 (AMPKa1) (AID 2283130)
Outline: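 Recombinant human AMPKα1 activity was measured cell-free by fluorescent substrate conversion with electrophoretic mobility-shift separation, 1 h after dosing. Duplicate single-point screening was at 25 uM; actives (≥30% inhibition) were retested in concentration-response up to 50 uM.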

[15] = molecular target: human Caspase 10 (CASP10), CASP10 (gene 843) (UniProt Q92851); test: NVS_ENZ_hCASP10: NovaScreen (NVS) Enzymatic Assay for human Caspase 10 (CASP10) (AID 2283133)
Outline: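 Recombinant human caspase-10 from E. coli, cell-free fluorogenic substrate assay read 1 h after dosing. Primary duplicate screen at 25 uM; hits (e.g. ≥30% inhibition) run singly in concentration-response up to 50 uM, normalised to DMSO.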

Measured: AC50

C#CCC1=C(C)C(OC(=O)C2C(C=C(C)C)C2(C)C)CC1=O (configuration not stated)
active: [1] 7410 nM | [3] 10000 nM | [4] 3.46 µM | rat CYP3A1, gene 25642 7590 nM
inactive: [2] | [5]

CSc1nnc(C(C)(C)C)c(=O)n1N
inactive: [6] | [7]

CSC1=N[C@@](C)(c2ccccc2)C(=O)N1Nc1ccccc1
inactive: [9]
active: [1] 5620 nM | [7] 776 nM | [8] 8000 nM | rat CYP3A1, gene 25642 2770 nM

C=C(C)[C@H]1Cc2c(ccc3c2O[C@@H]2COc4cc(OC)c(OC)cc4[C@@H]2C3=O)O1
active: [1] 2620 nM | [7] 434 nM | [5] 5050 nM | [11] 2260 nM
inactive: [10] | [4] | rat CYP2B1, gene 24300

CCOP(=S)(OCC)Oc1ccc2c(C)c(Cl)c(=O)oc2c1
inactive: [2] | [4]
active: [1] 734 nM | [3] 64.6 nM | [7] 428 nM | rat CYP2B1, gene 24300 914 nM | [5] 1200 nM | [8] 799 nM | rat CYP2C6, gene 293989 452 nM | [9] 854 nM | rat CYP3A1, gene 25642 1220 nM

CCCCOC(=O)c1ccccc1C(=O)O
active: [4] 2.6 µM
inactive: [2] | [7] | rat CYP2B1, gene 24300

CC(C1CC1)C(O)(Cn1cncn1)c1ccc(Cl)cc1 (configuration not stated)
active: [1] 3260 nM | [10] 4560 nM | [7] 111 nM | [4] 56.8 nM and 76.2 nM | rat CYP2B1, gene 24300 401 nM and 1.61 µM | [5] 1690 nM | [8] 3710 nM | [11] 75.5 nM | rat CYP3A1, gene 25642 384 nM

COc1ccc(C(=CC(=O)N2CCOCC2)c2ccc(Cl)cc2)cc1OC
active: [1] 7000 nM | [7] 7590 nM | rat CYP2C6, gene 293989 3980 nM | rat CYP3A1, gene 25642 3860 nM

CON=C(C(=O)OC)c1ccccc1CON=C(C)c1cccc(C(F)(F)F)c1
active: [1] 1210 nM | [7] 2260 nM

CCCSP(=O)(OCC)SCCC
active: [6] 7870 nM

CC(C)=CC1C(C(=O)OCN2C(=O)C3=C(CCCC3)C2=O)C1(C)C (configuration not stated)
active: [1] 4300 nM | [7] 6880 nM | [11] 8970 nM
inactive: rat CYP3A1, gene 25642

CCCCSP(=O)(SCCCC)SCCCC
inactive: [6] | [7]

CCOC(=O)CC(SP(=O)(OC)OC)C(=O)OCC (configuration not stated)
active: [7] 9390 nM | [5] 8370 nM | rat CYP2C6, gene 293989 5320 nM
inactive: [1] | [2] | [10] | [4] | rat CYP2B1, gene 24300 | [11] | rat CYP3A1, gene 25642 | [12]

CCCSP(=O)(OCC)Oc1ccc(Br)cc1Cl (configuration not stated)
active: [1] 3450 nM | [7] 10000 nM | [5] 226 nM | rat CYP2C6, gene 293989 8280 nM | [11] 9490 nM | rat CYP3A1, gene 25642 9450 nM | [12] 7930 nM
inactive: [13]

C[Si](Cn1cncn1)(c1ccc(F)cc1)c1ccc(F)cc1
inactive: [3]
active: [1] 645 nM | [7] 36.6 nM | [4] 0.0595 µM | rat CYP2B1, gene 24300 37.1 nM | [5] 250 nM | [8] 4130 nM | rat CYP2C6, gene 293989 519 nM | [11] 173 nM | [9] 4300 nM | rat CYP3A1, gene 25642 1230 nM

FC(F)C(F)(F)OCC(Cn1cncn1)c1ccc(Cl)cc1Cl (configuration not stated)
active: [1] 915 nM | [10] 6400 nM | [7] 6.46 nM | [4] 0.074 µM | rat CYP2B1, gene 24300 452 nM | [5] 732 nM | [8] 3950 nM | rat CYP2C6, gene 293989 1680 nM | [11] 257 nM | [9] 7860 nM | rat CYP3A1, gene 25642 3650 nM

S=C1NCCN1
inactive: [1] | [7] | [8] | rat CYP3A1, gene 25642 | Caspase-1 (Homo sapiens)

CCNc1nc(Cl)nc(NC(C)(C)C#N)n1
inactive: [2]

C#CC(C)(C)NC(=O)c1cc(Cl)cc(Cl)c1
active: [1] 2670 nM | [3] 1340 nM
inactive: Caspase-1 (Homo sapiens)

COP(=O)(OC)OC(Br)C(Cl)(Cl)Br (configuration not stated)
inactive: [6]

O=[N+]([O-])c1cc(C(F)(F)F)c(Cl)c([N+](=O)[O-])c1Nc1ncc(C(F)(F)F)cc1Cl
inactive: [8]

CCOP(=O)(SC(C)CC)N1CCSC1=O (configuration not stated)
active: rat CYP2C6, gene 293989 5010 nM

CCC(=O)Nc1ccc(Cl)c(Cl)c1
active: [9] 5390 nM

Cc1cc(C2CC2)nc(Nc2ccccc2)n1
inactive: [14] | Caspase-1 (Homo sapiens)
active: [9] 6960 nM

CC(C)[C@H](C(=O)O[C@H](C#N)c1cccc(Oc2ccccc2)c1)c1ccc(Cl)cc1
inactive: Caspase-1 (Homo sapiens)

CCc1cccc(CC)c1N(COC)C(=O)CCl
inactive: [15]

O=C(O)c1cc(Oc2ccc(C(F)(F)F)cc2Cl)ccc1[N+](=O)[O-]
inactive: [15]
